# Test results from PubChem BioAssay (Tox21).
# Records with an inconclusive call do not appear. Activity calls are given as the source filed them. Unless noted, the call rests on the fitted dose curve; in most records, active means well fitted cell-killing curve with a large enough effect in the repeat runs; inconclusive means weak or mixed curves; inactive means no such curve, though single readings can be large or run the other way. Residues, ends and D or L forms follow the SMILES beside them.
# System: not listed separately
# Experiment: qHTS assay to identify small molecule agonists of the peroxisome proliferator-activated receptor delta (PPARd) signaling pathway - cell viability counter screen (AID 743211); further: nearly all actives have a fitted effect of over 55% in size
# Conditions: PPARd-bla HEK293H viability, CellTiter-Glo luminescence, 17 h; series mostly up to 62.6 µM
# Method in brief: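 qHTS cell viability: PPARd-bla HEK293H; 17 h cpd, 37C; CellTiter-Glo, luminescence at 30 min RT.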
row,SMILES,outcome
1,O=C(O)CCC(=O)O,inactive
2,CCCC(O)C(CC)CO (stereo not given),inactive
3,CC(O)CO (stereo not given),inactive
4,CC(O)CN(CCN(CC(C)O)CC(C)O)CC(C)O (stereo not given),inactive
5,O=C(O)c1cccnc1,inactive
6,O=C(O)C(=O)O,inactive
7,CC(=O)Nc1nnc(S(N)(=O)=O)s1,inactive
8,OC(Cn1cncn1)(Cn1cncn1)c1ccc(F)cc1F,inactive
9,O=C(O)c1cccc([N+](=O)[O-])c1,inactive
10,CC(O)C(=O)O (stereo not given),inactive
11,Nc1ccn([C@H]2CC[C@@H](CO)O2)c(=O)n1,inactive
12,CC1(C)[C@@H]2CC[C@@]1(C)C(=O)C2,inactive
13,Nc1ccc(S(=O)(=O)Nc2nccs2)cc1,inactive
14,COC(=O)[C@H](Cc1ccccc1)NC(=O)[C@@H](N)CC(=O)O (H-Asp-Phe-OMe),inactive
15,O=C1NC(=O)c2ccccc21,inactive
16,CCCCCCCCCCCCCCCC(=O)O,inactive
17,Cc1ccc(C)c(OCCCC(C)(C)C(=O)O)c1,inactive
18,CC(=O)OCC(COC(C)=O)OC(C)=O,inactive

row,SMILES,outcome
1,C1N2CN3CN1CN(C2)C3,inactive
2,O=c1cc[nH]c(=S)[nH]1,inactive
3,CCCNC(=O)NS(=O)(=O)c1ccc(Cl)cc1,inactive
4,Nc1ccc(O)c(C(=O)O)c1,inactive
5,NC(N)=NC(=O)c1nc(Cl)c(N)nc1N,inactive
6,CC(C)[C@@H]1CC[C@@H](C)C[C@H]1O,inactive
7,Cc1ccc(S(=O)(=O)NC(=O)NN2CCCCCC2)cc1,inactive
8,O=C(c1ccccc1)c1ccccc1,inactive
9,O=C1CN(/N=C/c2ccc([N+](=O)[O-])o2)C(=O)N1,inactive
10,c1ccc2[nH]ccc2c1,inactive
11,CCCCC(CC)COC(=O)/C=C/c1ccc(OC)cc1 (stereo not given),inactive
12,COc1ccc2[nH]cc(CCNC(C)=O)c2c1,inactive
13,O=C(O)CCCCCCCC(=O)O,inactive
14,NC(=O)NC1NC(=O)NC1=O (stereo not given),inactive
15,CCCC(CCC)C(=O)O,inactive
16,O=NO,inactive
17,Cc1noc(NS(=O)(=O)c2ccc(N)cc2)c1C,inactive

# Biological target: Peroxisome proliferator-activated receptor delta (Homo sapiens) (UniProt Q03181)
# Experiment: qHTS assay to identify small molecule agonists of the peroxisome proliferator-activated receptor delta (PPARd) signaling pathway (AID 743212; calls by dose curve)
# Conditions: HEK293H PPARd-UAS-bla, beta-lactamase FRET ratio, 17 h; series mostly up to 62.6 µM
# Method in brief: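 GeneBLAzer PPARd UAS-bla HEK293H cells (beta-lactamase reporter under UAS control), plated and rested 5 h at 37 C, then exposed to compounds in DMSO at 37 C; LiveBLAzer B/G FRET substrate added, 2 h room temperature, fluorescence read.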
# Chain of Peroxisome proliferator-activated receptor delta (Homo sapiens) (Q03181 whole entry, looked up): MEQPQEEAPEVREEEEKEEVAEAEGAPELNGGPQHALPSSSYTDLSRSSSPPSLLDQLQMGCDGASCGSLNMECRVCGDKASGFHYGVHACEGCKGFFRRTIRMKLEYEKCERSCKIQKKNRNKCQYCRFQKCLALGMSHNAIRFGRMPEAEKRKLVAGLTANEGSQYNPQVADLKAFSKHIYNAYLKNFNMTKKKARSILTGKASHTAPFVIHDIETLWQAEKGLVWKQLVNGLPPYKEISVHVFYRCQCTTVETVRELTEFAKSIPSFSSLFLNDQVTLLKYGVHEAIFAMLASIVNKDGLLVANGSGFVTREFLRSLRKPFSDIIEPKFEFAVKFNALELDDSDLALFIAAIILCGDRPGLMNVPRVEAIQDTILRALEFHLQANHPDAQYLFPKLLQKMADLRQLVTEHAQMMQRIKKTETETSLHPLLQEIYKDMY
row,SMILES,outcome
1,O=C(O)CCC(=O)O,inactive
2,CCCC(O)C(CC)CO (stereo not given),inactive
3,CC(O)CO (stereo not given),inactive
4,CC(O)CN(CCN(CC(C)O)CC(C)O)CC(C)O (stereo not given),inactive
5,OC(Cn1cncn1)(Cn1cncn1)c1ccc(F)cc1F,inactive
6,CC(O)C(=O)O (stereo not given),inactive
7,Nc1ccn([C@H]2CC[C@@H](CO)O2)c(=O)n1,inactive
8,CC1(C)[C@@H]2CC[C@@]1(C)C(=O)C2,inactive
9,Cc1ccccc1C(OCCN(C)C)c1ccccc1 (stereo not given),inactive
10,Nc1ccc(S(=O)(=O)Nc2nccs2)cc1,inactive
11,COC(=O)[C@H](Cc1ccccc1)NC(=O)[C@@H](N)CC(=O)O (H-Asp-Phe-OMe),inactive
12,Cc1ccc(C)c(OCCCC(C)(C)C(=O)O)c1,inactive
13,CC(=O)OCC(COC(C)=O)OC(C)=O,inactive
14,C1N2CN3CN1CN(C2)C3,inactive
15,O=c1cc[nH]c(=S)[nH]1,inactive
16,CCCNC(=O)NS(=O)(=O)c1ccc(Cl)cc1,inactive
17,Nc1ccc(O)c(C(=O)O)c1,inactive
18,CC(C)[C@@H]1CC[C@@H](C)C[C@H]1O,inactive
19,Cc1ccc(S(=O)(=O)NC(=O)NN2CCCCCC2)cc1,inactive
20,O=C1CN(/N=C/c2ccc([N+](=O)[O-])o2)C(=O)N1,inactive
21,c1ccc2[nH]ccc2c1,inactive
22,CCCCC(CC)COC(=O)/C=C/c1ccc(OC)cc1 (stereo not given),inactive
23,COc1ccc2[nH]cc(CCNC(C)=O)c2c1,inactive
24,NC(=O)NC1NC(=O)NC1=O (stereo not given),inactive
25,Cc1noc(NS(=O)(=O)c2ccc(N)cc2)c1C,inactive
